Screening results: PubChem, National Center for Advancing Translational Sciences (NCATS)
Shown are actives, neighbours in structure and some others; about 19% of the full set was active somewhere.
HT1080NT lethal: kills 2HG-producing HT-1080-NT fibrosarcoma cells. Potency, µM (titrated, usually from 46.1 µM), inactives show at the top dose activity, negative = less viability, actives largely listed as cytotoxic. HT-1080-NT fibrosarcoma viability, CellTiter-Glo ATP luminescence, 48 h. 1.6% of 360,000 active. AID 686970;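 note: NT is the 2HG producing partner of a matched IDH1 knockdown line; 0% = DMSO-treated cells and -100% = media-only wells without cells; nearly all actives have a fitted effect of over 55% in size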
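Viability by CellTiter-Glo luminescence after 48 h compound exposure at 37C of HT-1080-NT cells (750/well, RPMI, 5% FBS). % activity scaled between DMSO wells and medium-only wells, then curve-fitted and categorized by curve class.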
TDP1 cell CPT: growth inhibition of DT40 Tdp1-/-;hTDP1 cells with camptothecin (screen for TDP1 inhibitors) | chicken DT40 Tdp1-/-;hTDP1 cells + 20 nM CPT, ATP luminescence, 48 h | Potency, µM (doses to about 46.2 µM), for inactives: top-dose activity change, negative = growth inhibition, actives largely listed as inhibitors | 12% of 420,000 active; note: nearly all actives have a fitted effect of over 55% in size
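Chicken DT40 Tdp1-/- cells stably complemented with human TDP1 were seeded at 400 cells/well in medium containing 20 nM camptothecin, exposed to pin-transferred compounds, and grown at 37 °C for at least 48 hr. Viability was read as ATP luminescence.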
DT40 TDP1 no CPT: qHTS for Inhibitors of human tyrosyl-DNA phosphodiesterase 1 (TDP1): qHTS in cells in absence of CPT. DT40 Tdp1-/- hTDP1 cells, no CPT, ATP luminescence, 48 h. Potency, µM (series often up to 46.2 µM), without a hit: top-dose activity change, negative = growth inhibition, usual class: inhibitors. 15% of 420,000 active. AID 686978, 2013; note: nearly all actives have a fitted effect of over 55% in size
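DT40 Tdp1-/-;hTDP1 cells, no CPT (DMSO vehicle only), 400 cells/well; compounds pin-transferred; ≥48 hr, 37 °C; CellTiter-Glo 30 min RT dark, luminescence read.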
KB-3-1 cytotox: KB-3-1 parental cell cytotoxicity. KB-3-1 viability, CellTiter-Glo ATP luminescence, 72 h. Potency, µM (series often up to 46.1 µM), usual class: cytotoxic. 1.4% of 400,000 active. AID 1347075; note: nearly all actives have a fitted effect of over 60% in size
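KB-3-1 parental drug-naive adenocarcinoma cells in DMEM/10% FBS, incubated 72 h at 37 C with pin-transferred compounds across a concentration series. Viability by CellTiter-Glo luminescence; concentration-response curves fitted after normalization.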
HT1080 IDH1KD tx: HT-1080 IDH1 knockdown cell toxicity (counter line). Potency, µM (top dose mostly 46.1 µM), for inactives: top-dose activity, negative = toxicity, most hits filed as cytotoxic. HT-1080 IDH1 knockdown viability, ATP luminescence, 48 h. 2% of 360,000 active;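 note: 0% = DMSO wells and -100% = cell-free medium wells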
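Assay cells: HT-1080 with IDH1 knockdown, 750 per well, RPMI/5% FBS. Exposure: 48 h at 37 °C following 2 h pre-incubation. Read: CellTiter-Glo luminescence; fitted concentration-response, curve class assigned.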
KB-V1 cytotox: kills drug-selected multidrug resistant KB-V1 cells. KB-V1 MDR cells viability, CellTiter-Glo, 72 h. Potency, µM (top dose mostly 46.1 µM), actives largely listed as cytotoxic. 3.4% of 400,000 active; note: nearly all actives have a fitted effect of over 60% in size
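In this primary screen, KB-V1 cells overexpressing P-gp are incubated with library compounds (lowest to highest concentration) for 72 h at 37 degrees C before a luminescent ATP viability read.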
* = called active by the depositor; [ ] = another dose, or the depositor's remark. Calls come from the whole dose curve; as a rule, active = well fitted curve in the direction sought with a large enough effect; inconclusive = small, poorly fitted or top-dose-only effect, or another doubt; inactive = no such curve, though single readings can be large; an effect the other way counts as inactive or inconclusive. Unless noted, % is set by controls: 0 for no effect and ±100 for the full control effect; potency is the fitted concentration of half-maximal effect.

Screening Cc1ccc(NC(=O)CCC(=O)NNC(=O)COc2ccc([N+](=O)[O-])cc2)c(C)c1 returned HT1080NT lethal 2.4%, TDP1 cell CPT -23.9%, DT40 TDP1 no CPT 5.4%, KB-3-1 cytotox inactive, HT1080 IDH1KD tx 3.2% and KB-V1 cytotox inactive.
`Cc1ccc(N2CC(C(=O)OCC(=O)c3c(N)n(CC(C)C)c(=O)n(C)c3=O)CC2=O)cc1` (centres undefined) gave HT1080NT lethal 0.2%, TDP1 cell CPT -37.7%, DT40 TDP1 no CPT inconclusive, KB-3-1 cytotox inactive, HT1080 IDH1KD tx -8.8% and KB-V1 cytotox inactive.
COC(=O)[C@]12CCCCC=C1N(Cc1ccco1)C(=O)[C@H](CC(=O)NCc1cccs1)C2 was read as HT1080NT lethal 6.9%, TDP1 cell CPT inconclusive, DT40 TDP1 no CPT 23.1µM*, KB-3-1 cytotox inactive, HT1080 IDH1KD tx 10.4% and KB-V1 cytotox inactive.
Screening CC(C)=CCN1CCN(Cc2nc(-c3ccccc3)cs2)CC1CCO (centres undefined) returned HT1080NT lethal -0.1%, TDP1 cell CPT inconclusive, DT40 TDP1 no CPT inconclusive, KB-3-1 cytotox inactive, HT1080 IDH1KD tx -1.1% and KB-V1 cytotox inconclusive.
For CCCn1c(=O)c(C(=O)NCCc2ccc(OC)cc2)c(O)c2ccccc21 the results were HT1080NT lethal -0.3%, TDP1 cell CPT inconclusive, DT40 TDP1 no CPT inconclusive, KB-3-1 cytotox inactive, HT1080 IDH1KD tx -7.4% and KB-V1 cytotox inactive.
For COc1ccc(-c2cc3ccccc3n2CC(O)CN2CCCCC2)cc1 (centres undefined) the results were HT1080NT lethal -19.7%, TDP1 cell CPT -24.0%, DT40 TDP1 no CPT -17.6%, KB-3-1 cytotox inactive, HT1080 IDH1KD tx -10.9% and KB-V1 cytotox inactive.
Screening CCOC(=O)C1CCN(Cc2nc3ccccc3c(=O)n2-c2ccc(F)cc2)CC1 returned HT1080NT lethal -2.5%, TDP1 cell CPT inconclusive, DT40 TDP1 no CPT inconclusive, KB-3-1 cytotox inactive, HT1080 IDH1KD tx -1.2% and KB-V1 cytotox 4.11µM*.
For Cc1cc(NC(=O)c2coc(=O)c(Br)c2)ccc1C(C)C the results were HT1080NT lethal inconclusive, TDP1 cell CPT 0.517µM*, DT40 TDP1 no CPT 1.84µM*, KB-3-1 cytotox inactive, HT1080 IDH1KD tx 20.6µM* and KB-V1 cytotox inactive.
CCN(CC)CCCn1c2c(c(SCC(=O)Nc3cc(C)cc(C)c3)nc1=O)CCC2 was read as HT1080NT lethal -16.4%, TDP1 cell CPT -22.1%, DT40 TDP1 no CPT inconclusive, KB-3-1 cytotox inactive, HT1080 IDH1KD tx -23.8% and KB-V1 cytotox inactive.
COc1cc(NC(=O)c2ccc(Cl)cc2)c2ncccc2c1 was read as HT1080NT lethal 8.6%, TDP1 cell CPT -14.3%, DT40 TDP1 no CPT 13.3%, KB-3-1 cytotox inactive, HT1080 IDH1KD tx 2.7% and KB-V1 cytotox inactive.
Screening C=CCC(NC(=O)N(C)C)(C(C)=O)C(=O)OC (centres undefined) returned HT1080NT lethal 9.6%, TDP1 cell CPT 22.8%, DT40 TDP1 no CPT 7.5%, KB-3-1 cytotox inactive, HT1080 IDH1KD tx -9.5% and KB-V1 cytotox inactive.
Screening Cc1oc(-c2cccc(NC(=O)C3CCCN(C)C3)c2)nc1CNC(=O)c1coc2c1C(=O)CCC2 (centres undefined) returned TDP1 cell CPT 4.0%[9.04 µM] and DT40 TDP1 no CPT 16.4µM*.
`O=C(C[n+]1cc(Br)cc(Br)c1)c1ccc2c(c1)CCCC2` gave TDP1 cell CPT inconclusive, DT40 TDP1 no CPT inconclusive, KB-3-1 cytotox inactive and KB-V1 cytotox inactive.
For Cc1sc2nc(SCC(=O)N(C)c3ccccc3)n(C)c(=O)c2c1C the results were HT1080NT lethal -7.1%, TDP1 cell CPT 18.4µM*, DT40 TDP1 no CPT 13µM*, KB-3-1 cytotox inactive, HT1080 IDH1KD tx 12.0% and KB-V1 cytotox inconclusive.
Screening C=CCn1c(OCc2ccccc2)n[nH]c1=S returned HT1080NT lethal 20.7%, TDP1 cell CPT 5.2%, DT40 TDP1 no CPT -23.1%, KB-3-1 cytotox inactive, HT1080 IDH1KD tx 12.8% and KB-V1 cytotox inactive.
